LASV entry inh: inhibitors of Lassa virus binding or cell entry; Lassa virus pseudotype entry inhibition, cell reporter; Potency, µM (top dose mostly 37.9 µM), usual class: inhibitors; 300,000 compounds, 1.2% hits; AID 540256; calls by dose curve; tested in HEK293 cells; further: nearly all actives have a fitted effect of over 50% in size
Shiga inhibitor: blocks Shiga toxin action in Vero cells | Vero cells, Shiga toxin protein synthesis inhibition reporter | inhibition, % at 38.7 µM | 290,000 compounds, 9.2% hits | AID 2315; in the data active means inhibition mostly above about 28%, no sharp cut-off; inactive means mostly below about 43%
Cycloheximide cs: counter-screen hit for Shiga toxin inhibitors, cycloheximide. cell reporter, cycloheximide protein synthesis inhibition counterscreen. max response, %. 300,000 compounds, 12% hits. AID 2314; in the data active means max response mostly above about 13%, no sharp cut-off; inactive means mostly below about 14%; further: read at 38.3 µM for the half of the compounds with a filed dose
Pf growth 96h: P. falciparum growth inhibition at 96 hour, primary screen for plastid delayed-death inhibitors; P. falciparum luciferase reporter growth, 96 h; Potency, µM (top dose mostly 28.7 µM), actives largely listed as inhibitors; 320,000 compounds, 6.9% hits
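P. falciparum expressing integrated firefly luciferase, in erythrocytes at 2% hematocrit, 0.05% parasitemia, incubated with compounds 96 h at 37 C, 5% CO2. Growth inhibition read as loss of luminescence; two-generation exposure targets delayed-death apicoplast inhibitors.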
Marburg entry inh: blocks Marburg virus binding to or entry into cells. Marburg virus pseudotyped entry inhibition, cell reporter. Potency, µM (titrated, usually from 37.8 µM), actives largely listed as inhibitors. 300,000 compounds, 1.8% hits; calls by dose curve; tested in HEK293 cells
Pf growth 48h: P. falciparum growth inhibition at 48 hours (one generation). P. falciparum luciferase growth in erythrocytes, 48 h. Potency, µM (doses to about 28.7 µM), actives largely listed as inhibitors. 310,000 compounds, 5.9% hits. AID 504832
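Growth was read as firefly luciferase luminescence after a 48 h, 37 C, 5% CO2 exposure of compounds to reporter-bearing P. falciparum cultures (0.1% parasitemia, 2% hematocrit final) in Albumax-supplemented RPMI 1640.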
Hits are given with their value; i = inactive; ? = inconclusive; nt = no result given; [ ] = another dose, or the depositor's remark. Most compounds without a hit are left out; they make up all but 19% or so of the library. Unless noted, the call rests on the fitted dose curve; in most records, active means well fitted inhibition curve with a large enough effect; inconclusive means small, poorly fitted or top-dose-only effect, or another doubt; inactive means no such curve, though single readings can be large or run the other way.

SMILES | LASV entry inh | Shiga inhibitor | Cycloheximide cs | Pf growth 96h | Marburg entry inh | Pf growth 48h
CN1CC(=O)N(CC(=O)NCc2ccc(F)cc2)c2ccccc2C1=O | i | i | i | i | i | i
COC(=O)c1ccc(Nc2ncnc3c2cnn3-c2ccccc2)cc1 | i | nt | nt | nt | nt | nt
O=C(CSc1nnc(-c2ccccc2Cl)o1)Nc1ccc2c(c1)OCCO2 | ? | i | i | i | i | i
CCn1c(/C=C/c2ccccc2)nc2ccccc21 | ? | 62.2 | 33.2 | i | ? | i
COc1cc(/C=C2/CC/C(=C/c3ccc(O)c(OC)c3)C2=O)ccc1O | nt | i | i | ? | nt | 3.29µM
CC(=O)NCc1cn2c(C)csc2n1 | nt | i | i | i | nt | i
O=C(NNC(=O)c1cc2cc(Br)ccc2oc1=O)c1ccc(O)cc1 | i | i | i | i | i | i
COc1ccccc1CNC(=O)c1cccc(N(C)C)c1 | i | i | i | nt | ? | i
COc1ccc(CNC(=O)[C@H](CCSC)NC(=O)N2CCn3c2nc2ccccc23)cc1 | nt | i | i | i | nt | ?
Cc1nnc(NC(=O)c2ccc(S(=O)(=O)N(C)c3ccccc3)cc2)s1 | i | nt | nt | i | i | i
CCc1cccc(NC(=O)c2ccc(Br)o2)c1 | i | 105.1 | 23.0 | i | ? | i
N=c1c(C(=O)NCc2ccc(F)cc2)cc2c(=O)n3ccccc3nc2n1CC1CCCO1 (centres undefined) | ? | i | i | i[5.75 µM] | ? | 12µM
CCC(=O)Nc1nnc(Cc2ccccc2)s1 | i | i | i | i | i | i
O=C(Nc1ccccc1)N1CCCC2CCCCC21 (centres undefined) | ? | 94 | 45 | nt | ? | i
COc1ccc2oc(=O)c(C(=O)Nc3ccccc3-c3ccccc3)cc2c1 | i | i | i | nt | ? | i
CCC(=O)NCCc1nc2cc(NC(=O)c3ccc(OC)cc3)ccc2n1C | i | i | 25 | nt | i | i
CCCc1c(C(=O)Nc2cc(C(C)(C)C)on2)cnn1-c1ccccc1 | nt | i | i | ? | nt | ?
CC(C)c1nnc(NC(=O)CCC(=O)NCC2CCCO2)s1 (centres undefined) | i | i | i | 2.08µM | ? | i
CN(C)CCCNc1nccc(-c2c(-c3ccc(F)cc3)nn3cc(C(F)(F)F)ccc23)n1 | 22µM | nt | nt | nt | nt | nt
CC(=NCCO)c1c(O)n(C2CCCCC2)c(=O)[nH]c1=O | i | i | i | i[5.75 µM] | i | i
CC(C)(CO)CNC(=O)CCc1nnc(C2(c3ccc(Cl)cc3)CCC2)o1 | nt | i | i | ? | nt | i
CCOc1cccc(C(=O)Nc2ccc3c(c2)OCCO3)c1 | ? | i | 36 | i | ? | i
Cn1cccc1C(=O)Nc1nc(-c2ccccn2)cs1 | ? | 83.5 | 51.1 | 14.7µM | ? | ?
COc1cccc(N2C(=O)N(c3ccccc3Cl)C3CS(=O)(=O)CC32)c1 (centres undefined) | i | i | i | i | i | i
COc1ccc2oc(=N)c(C(=O)Nc3ccc(F)cc3)cc2c1 | i | i | i | ? | ? | i
SMILES | LASV entry inh | Shiga inhibitor | Cycloheximide cs | Pf growth 96h | Marburg entry inh | Pf growth 48h
O=[N+]([O-])c1ccc(NCc2ccc3c(c2)OCO3)cc1 | i | i | 20.6 | ? | i | i
O=C1NCCN(Cc2cccc(Oc3ccccc3)c2)C1CC(=O)N1CCCO1 (centres undefined) | i | i | i | 5.2µM | i | i
CCN1C(=NCCc2cccnc2)NC(CCc2ccccc2)C(C(=O)OC)=C1C (centres undefined) | nt | nt | nt | nt | i | nt
Cc1ccccc1CCNC(=O)c1ccc(Cl)c(S(=O)(=O)N2CC(C)OC(C)C2)c1 (centres undefined) | i | nt | nt | 13µM | ? | 13µM
CCCCNS(=O)(=O)c1ccc(NC(=O)C(Sc2ccccc2)c2ccccc2)cc1 (centres undefined) | 9.2µM | i | i | ? | ? | 10µM
O=c1cc(O)c2c(=O)n(-c3ccccc3)c3ccccc3c2o1 | i | i | i | 11.7µM | ? | i
COc1cccc(C(=O)NNC(=O)Cc2csc(N)n2)c1 | i | i | i | ? | i | i
O=c1c(-c2ccc(Cl)cc2)cnc2n1CCS2 | i | 67 | 29 | i | ? | i
CCc1ccc(N2CC(C(=O)NNC(=O)c3ccc(F)cc3)CC2=O)cc1 (centres undefined) | i | nt | nt | i | i | i
CC(C)(C)NC(=O)C(c1ccco1)N(Cc1ccc2c(c1)OCO2)C(=O)c1snc(C(N)=O)c1N (centres undefined) | ? | i | i | 9.28µM | ? | i
CCOC(=O)c1cc2c(nc1N)CCCC2 | nt | i | i | i | nt | i
O=[N+]([O-])c1cccc(-c2csc(N/N=C/c3cccc(O)c3)n2)c1 | 7.9µM | 105 | 28 | i | ? | i
CC(=O)c1ccc(NC(=O)C(C)n2nc(-c3ccccc3)c3cc(Cl)ccc32)cc1 (centres undefined) | i | i | i | 1.2µM | i | ?
CSc1ccc(CCNC(=O)c2nn(C)c3c2CS(=O)(=O)c2ccccc2-3)cc1 | nt | i | i | ? | nt | ?
CCOC(=O)CNC(=O)CSc1nnc(-c2ccco2)n1Cc1ccco1 | i | i | i | 8.28µM | i | i
COc1ccccc1Cn1c(-c2ccccc2OC)nc2ccccc21 | i | i | i | nt | i | nt
Nc1nc2c(nnn2Cc2ccc(Cl)c(Cl)c2)c(=O)[nH]1 | i | nt | nt | nt | ? | nt
COc1cccc(-c2cc(C(=O)NCc3ccccc3)[nH]n2)c1 | 7.9µM | nt | nt | nt | nt | nt
COCc1cc(CN2CCCC(C(=O)c3cccc(C(F)(F)F)c3)C2)ccc1OC (centres undefined) | nt | i | i | i | nt | ?
CCc1ccc(C(=O)COC(=O)c2ccccc2OC)cc1 | i | 133 | 43 | i | ? | i
Cc1ccc(-c2nnc(SCC(=O)NCC3CCCO3)nc2-c2ccc(C)cc2)cc1 (centres undefined) | i | nt | nt | ? | ? | 15µM
Cc1c(C(=O)NC2CCCCC2)oc2ccc(F)cc12 | i | 113.5 | 50.9 | i | ? | i
O=C(CNC(=S)N(Cc1ccccc1)Cc1ccccc1F)NCCc1ccc(Cl)cc1 | i | i | i | ? | ? | 12µM
COc1ccc(C(=O)OCCc2ccc(O)cc2)cc1 | ? | 50 | 38 | i | ? | i
Cc1ccccc1-c1nnc(SCC(=O)N2CCCC2)o1 | i | 80 | 44 | i | i | i
SMILES | LASV entry inh | Shiga inhibitor | Cycloheximide cs | Pf growth 96h | Marburg entry inh | Pf growth 48h
COc1ccc(NC(=O)CN(C)CC(=O)Nc2ccc(N3CCOCC3)cc2)c([N+](=O)[O-])c1 | ? | i | i | ? | i | i
CCn1c(O)c(C=Nc2ccc(S(N)(=O)=O)cc2)c(=O)[nH]c1=S | i | i | i | i | i | i
COc1ccccc1N(Cc1ccccc1)S(=O)(=O)c1cccc(C(=O)Nc2ccccn2)c1 | ? | 50 | 25 | 9.3µM | ? | 10µM
CCC(C)Sc1cc(-c2nc3ccccn3c2NC2CCCCC2)ccc1OC (centres undefined) | nt | nt | nt | ? | nt | 4.1µM
NNc1ccccc1C(F)(F)F | i | i | 28 | i | i | i
O=C(N/N=C/c1cccs1)c1n[nH]c2c1CCC2 | ? | 45 | 33 | ? | ? | i
Cc1ccc(S(=O)(=O)Nc2ccc(O)c3ccccc23)c(C)c1 | i | i | i | i | ? | i[0.00184 µM]
